From PubChem
The list is not random: actives were taken first. Their share in the collection is about 7.3%.
Rab9 promoter act: Rab9 promoter activation; Potency, µM (doses to about 9.22 µM), without a hit: at the top dose activation, negative = inhibition, hits mostly activators; Huh7 Rab9 promoter-luciferase reporter, luminescence, 24 h; actives 2.8% (n = 320,000); AID 485297; also: % of control where 0% means no effect; nearly all actives have a fitted effect of over 60% in size
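Stable Rab9-luc Huh7, 1500 cells/well, 2 h settle; cmpd in DMSO, 24 h, 37 °C/5% CO2; luciferase reagent 10 min RT; luminescence.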
FLuc counter: counter-screen for miR-21 project: firefly luciferase inhibitors or activators; P08659; purified FLuc, Km substrates, luminescence inhibition; Potency, µM (highest dose often 57.5 µM), for the others: at the top dose activity change, negative = inhibition, hits mostly inhibitors; actives 6.9% (n = 360,000);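 also: plate controls were vehicle for no effect and reference inhibitor for full effect; nearly all actives have a fitted effect of over 55% in size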
Target sequence (P08659 whole entry, looked up): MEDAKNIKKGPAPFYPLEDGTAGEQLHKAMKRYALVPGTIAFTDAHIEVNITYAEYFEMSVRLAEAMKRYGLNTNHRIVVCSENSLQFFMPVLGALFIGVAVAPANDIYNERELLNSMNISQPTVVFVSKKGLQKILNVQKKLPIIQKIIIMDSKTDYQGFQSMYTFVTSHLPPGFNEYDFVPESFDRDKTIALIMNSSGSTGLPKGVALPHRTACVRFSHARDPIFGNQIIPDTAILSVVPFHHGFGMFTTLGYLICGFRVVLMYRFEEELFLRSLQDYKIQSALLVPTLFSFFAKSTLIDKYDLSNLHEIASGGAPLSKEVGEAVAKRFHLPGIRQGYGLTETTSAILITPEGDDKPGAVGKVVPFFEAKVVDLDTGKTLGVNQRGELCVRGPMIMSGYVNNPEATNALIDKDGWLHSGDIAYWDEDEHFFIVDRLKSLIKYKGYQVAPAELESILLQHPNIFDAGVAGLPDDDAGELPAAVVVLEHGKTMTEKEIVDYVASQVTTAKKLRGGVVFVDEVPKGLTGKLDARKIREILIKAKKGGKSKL
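Purified P. pyralis luciferase (10nM final) with 10uM D-luciferin and 10uM ATP (Km levels) in 50mM Tris acetate pH 7.5, 10mM Mg acetate, 0.01% Tween-20, 0.05% BSA; qHTS 6-point titration, ~60 µM downward; luminescence read.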
NPC1 prom act: activates the NPC1 promoter; actives 2.4% (n = 320,000); Potency, µM (titrated, usually from 9.22 µM), inactives show top-dose activation, hits mostly activators; Huh7 NPC1 promoter luciferase reporter, 24 h; also: % of control where 0% means no effect; nearly all actives have a fitted effect of over 60% in size
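In 1536-well qHTS, Huh7 cells harboring an NPC1 promoter–luciferase construct received compound for 24 h; activation was quantified by luminescence following luciferase reagent addition.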
KinaseGlo FLuc: blocks Kinase-Glo luciferase, a counter-screen artifact; Q27757; Kinase-Glo luciferase, ATP luminescence, 8 min; Potency, µM (doses to about 38.3 µM), without a hit: at the top dose activity change, negative = inhibition, hits mostly inhibitors; actives 0.28% (n = 200,000); AID 1379; also: % is scaled to controls: 0 for no effect and ±100 for the full control effect; nearly all actives have a fitted effect of over 60% in size
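Luminescence was the read-out, taken after 8-minute incubation at ambient temperature. Luciferase turned over luciferin with 10 uM ATP in imidazole pH 7.2 buffer containing KCl, MgCl2, Tween 20 and BSA.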
SMN2 splice up: enhancers of SMN2 splice variant expression | HEK293 SMN2-luciferase splicing reporter, luminescence, 30-36 h | Potency, µM (titrated, usually from 46.1 µM), for inactives: at the highest dose activity change, positive = activation, actives largely listed as activators | actives 2.8% (n = 210,000) | AID 1458; also: % of control where 0% means no effect; nearly all actives have a fitted effect of over 55% in size
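HEK293 cells carry an SMN2 minigene-luciferase reporter in which exon 7 inclusion puts luciferase in frame. Cells were seeded at 2000 cells/well, attached for 10-12 hours, then exposed to compounds for 30-36 hours at 37C before ONE-Glo luminescence.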
The depositor's hits bear a star; ? = inconclusive; nt = no result shown; [ ] = remark or other dose. Calls follow the shape of the dose curve; as a rule, active = well fitted curve in the direction sought with a large enough effect; inconclusive = small, poorly fitted or top-dose-only effect, or another doubt; inactive = no such curve, though single readings can be large; an effect the other way counts as inactive or inconclusive. Potency is read from the fitted curve at half-maximal effect.

SMILES	Rab9 promoter act	FLuc counter	NPC1 prom act	KinaseGlo FLuc	SMN2 splice up
Cn1c(/C=N/NC(=O)c2ccccc2)nc2ccccc21	12.1%	-13.9%	11.5%	-0.4%	-17.1%
CCC1S/C(=N/C(=O)NC2CCCCC2)NC1=O (centres undefined)	?	?	?	-5.4%	11.2µM*
Cc1ccccc1OCC(=O)NNC(=S)NC(=O)c1ccccc1[N+](=O)[O-]	-1.3%	-12.9%	0.5%	0.4%	-15.4%
CC1CCN(c2oc(-c3cccc4ccccc34)nc2C#N)CC1	?	?	?	-0.4%	11.2µM*
CCOc1ccc(NCC(=O)Nc2ccc(C)cc2C)cc1	-3.6%	0.4%[2.3 µM]	-5.5%	-3.3%	-8.8%
O=C(Nc1cccc([N+](=O)[O-])c1)NC1CCCCCCC1	2.51µM*	12µM*	2.82µM*	nt	nt
CCOC(=O)N1CCN(C(=O)Nc2ccc3nc(C)sc3c2)CC1	-0.4%	5.6%[2.3 µM]	0.4%	-2.7%	?
CC(C)Oc1ccc(C(=O)N(Cc2ccco2)Cc2cccs2)cc1	nt	-18.1%	nt	nt	-1.2%
CCc1nnc(NC(=O)CSc2nnc(C)n2-c2ccc(C)cc2)s1	-3.4%	4.3%	0.0%	-3.8%	-2.7%
CCc1nn2c(=O)cc(COC(=O)C(CC)c3ccccc3)nc2s1 (centres undefined)	nt	5.4%	nt	nt	nt
CCOC(=O)C1(Cc2ccccc2)CCCN(Cc2cnn(CC)c2)C1 (centres undefined)	-9.3%	-0.8%	-6.0%	3.7%	nt
Cc1cc(Cl)n2ncc(-c3ccccc3)c2n1	?	12µM*	25.0%	nt	nt
Cc1cc(/C=C(\C#N)C(=O)Nc2ccccc2F)c(C)[nH]1	0.562µM*	2.13µM*	1.12µM*	-1.7%	nt
Brc1cccc(-c2n[nH]c(-c3ccccc3)n2)c1	3.55µM*	3.01µM*	6.31µM*	-2.8%	10µM*
Nc1ccc2nc(N3CCOCC3)sc2c1	2µM*	?	?	-27.6%	15.8µM*
CCCCOc1ccc(-c2nnc(N)s2)cc1	?	7.57µM*	28.0%	0.1%	20.1%
CC(C)(C)c1cc(NC(=O)CSc2nnc(NCc3ccccc3)s2)n(-c2ccccc2)n1	-0.2%	19µM*	-1.2%	-0.2%	-34.7%
CCCn1c(N)c(C(=O)CSc2nnc(N)s2)c(=O)[nH]c1=O	-4.0%	1.6%	-0.8%	nt	nt
CCn1c(C)nc2cc(-c3nc4n(n3)Cc3ccccc3-4)ccc21	-43.5%	0.0239µM*	-47.7%	2.24µM*	-64.7%
CC1(C)CCC(=O)N2CC[C@H]3C[C@H](OC(=O)Nc4ccc5c(c4)OCO5)C[C@@H]1[C@H]32	?	15.1µM*	3.98µM*	nt	nt
O=C(CCc1nnc(-c2ccccc2)o1)NC1CCCCC1	?	16.9µM*	29.7%	1.5%	nt
COc1ccc(-c2nc3ccccc3n2OC(C)C(=O)O)cc1 (centres undefined)	-0.4%	10.7µM*	-1.8%	-1.6%	nt
Nc1cc(C(=O)O)c(N)c2c1C(=O)c1ccccc1C2=O	0.4%	19µM*	1.4%	nt	nt
Cc1ccc(C=C2C(=O)c3ccccc3C2=O)o1	1.4%	0.477µM*	1.9%	11.2µM*	-7.5%[1.84 µM]
COc1cc(C(=O)Nc2ccc(NC(=O)c3ccc(Br)cc3)cc2)cc(OC)c1OC	nt	1.1%	nt	nt	-12.0%
SMILES	Rab9 promoter act	FLuc counter	NPC1 prom act	KinaseGlo FLuc	SMN2 splice up
COc1ccccc1-c1noc(-c2ccccc2C(=O)NCC2CCCO2)n1 (centres undefined)	0.8%	15.1µM*	1.0%	nt	nt
COc1ccc(CN=C2NN=C(c3ccc(Cl)cc3)CS2)cc1	3.55µM*	7.57µM*	3.55µM*	0.5%	20µM*
O=C(NCCc1ccccc1)c1c2c(nc3ccccc13)C(=O)N(C1CCCCC1)C2	nt	0.0%	nt	nt	nt
COc1ccc2nc(/C=N/NC(=O)CCNC(=O)OC(C)(C)C)ccc2c1	?	13.5µM*	?	nt	nt
CCC(=O)N1c2ccccc2C(N(C(C)=O)c2ccccc2)CC1C (centres undefined)	-3.5%	5.9%	-12.1%	0.9%	5.62µM*
COC(=O)Cn1c(O)c(N=NC(=O)c2ccc3c(c2)OCO3)c2ccccc21	30.0%	0.953µM*	?	-12.6%	nt
Cc1ccc(NC(=O)CN(Cc2ccccc2)S(=O)(=O)c2ccc3nc(C)sc3c2)c(C)c1	nt	-8.0%	nt	nt	nt
O=C(Nc1ccc2c(c1)OCO2)c1cccc2c1C(=O)N(Cc1cccnc1)C2	2.2%	15.1µM*	-3.2%	-7.0%	-3.5%
CCN(CC)c1ccc(NC(=O)CSc2nnc(C)c(=O)[nH]2)cc1	nt	?	nt	nt	9.9%
COc1ccc(-c2nc(SCC(=O)Nc3c(F)cccc3F)n[nH]2)cc1	-3.1%	12µM*	-0.7%	nt	nt
CC(C)C(=O)Nc1cccc(-c2csc(-c3ccccc3)n2)c1	-0.9%	16.9µM*	-2.0%	-2.0%	?
CCOc1ccc(C(=O)Nc2cc(NC(=O)c3ccc(OCC)c(Cl)c3)cc(C(=O)O)c2)cc1Cl	-6.8%	-19.9%	-3.8%	0.9%	9.3%
O=C(/N=C1\NC(=O)C(F)(C(F)(F)F)S1)NC1CCCCC1 (centres undefined)	1.5%	13.5µM*	-3.7%	-1.2%	?
CC1CCN(C(=O)Nc2ccc3nsnc3c2)CC1	4.47µM*	13.5µM*	?	-4.3%	13.2%
C/C(=N\NC(=O)c1ccc(F)cc1)c1cccc(NC(=O)c2cccc(F)c2)c1	5.0%	-18.1%	5.1%	nt	nt
O=C(CSc1nc(-c2ccc(F)cc2)nc2ccc(F)cc12)Nc1cccc(C(=O)O)c1	-4.9%	?	-2.1%	-0.5%	-11.3%
CC(=NC1CCCC1)c1c(C)[nH]n(-c2nc3ccccc3s2)c1=O	?	3.38µM*	?	-5.9%	?
COc1ccc(C(=O)Nc2cc(OC)nc(OC)n2)cc1	0.794µM*	4.26µM*	2.24µM*	-27.4%	7.94µM*
O=C(N/N=C/c1cccs1)c1cc(-c2cccc3ccccc23)n[nH]1	26.1%	19µM*	0.7%	4.2%	?
Cc1ccc(-n2cc(CNCCc3ncc(C)[nH]3)c(-c3ccc(F)cc3)n2)cc1	-2.3%	26.9µM*	-3.0%	-7.3%	-25.6%
COc1ccccc1NC(CC(=O)c1ccccc1)C(=O)OCC(=O)c1ccc(Br)cc1 (centres undefined)	10.9%	2.13µM*	19.9%	0.2%	26.8%
Cc1cc(C)n2nc(SCC(=O)c3cc(C)n(CC4CCCO4)c3C)nc2n1 (centres undefined)	-8.4%	?	-4.6%	2.3%	-39.4%
COc1ccc(-n2cnc3cc(NS(=O)(=O)c4ccccc4)ccc32)cc1	0.0%	?	2.6%	2.9%	27.8%
COc1ccc(OC)c(/C=C/c2nc3ccccc3[nH]c2=O)c1	5.7%	-10.7%	7.2%	nt	nt
CCc1nc2ccccc2n1CCCCOc1ccccc1C	nt	?	nt	nt	-27.6%
COc1cc(OC)c(NC(=O)C2CCN(S(=O)(=O)c3ccc4c(c3)oc(=O)n4C)CC2)cc1Cl	nt	-6.3%	nt	nt	-2.5%
Cn1c(SCC(=O)N2CCN(c3ccccc3)CC2)nnc1-c1c[nH]c2ccccc12	-4.6%	-2.8%	-0.5%	0.9%	-55.7%
Cc1cccc(Cc2nnc(CCC(=O)N(CC3CC3)CC3CCCO3)o2)c1 (centres undefined)	?	21.3µM*	?	0.6%	nt
Cc1ccc(OC(=O)c2ccc3nc(C)sc3c2)cc1	0.631µM*	2.39µM*	0.794µM*	1.9%	14.1µM*
